# According to PubChem BioAssay AID493169 (National Center for Advancing Translational Sciences (NCATS), 2011):
# Inconclusive results are not listed. Unmarked numbers belong to inactive results. Active and inactive are the calls of the source. Calls come from the whole dose curve; as a rule, active = well fitted inhibition curve with a large enough effect; inconclusive = small, poorly fitted or top-dose-only effect; inactive = flat fitted curve, though single readings scatter.
# Assay: CHOP2 Reporter Counterscreen Assay for Inhibitors of Ubiquitin-specific Protease USP2a;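 note: activated enterokinase alone at 50 pM in a cell-free format rather than USP2a or CHOP2; nearly all actives have a fitted effect of over 55% in size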
# Conditions: purified enterokinase, fluorogenic substrate, 485/531 nm; series mostly up to 38.3 µM; activity change, negative = inhibition: at the top concentration
# How it was run: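 Cell-free counterscreen with pre-activated enterokinase alone (50 pM final) in 20mM Tris-HCl pH 8.0, 2mM CaCl2, 2mM beta-mercaptoethanol, 0.05% CHAPS; compound preincubation 30 min RT, reporter substrate 25nM final, fluorescence read after 10 min (Ex 485/Em 531).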
# % is set by controls: 0 for no effect and ±100 for the full control effect; potency is the fitted concentration of half-maximal effect.
Compound,"activity change, negative = inhibition [%]",Potency
Cc1ccc(SCC(=O)NCC(C)C)cc1,6.35,–
O=C(Cc1ccc(S(=O)(=O)N2CCOCC2)s1)Nc1nc2c(s1)CCCC2,–,10 µM (active)
CC[n+]1c(/C=C/N(C)c2ccccc2)n(-c2ccccc2)c2ccc(-c3nc4ccccc4s3)cc21,–,10 µM (active)
Cc1cccc(NC(=S)NCc2ccc3c(c2)cc(C)n3C)c1C,2.98,–
CCCCCCCC/C=C\CCCCCCCC(=O)NCCc1ccc(O)c(O)c1,-8.38,–
O=C1NCC(CN(c2ccccc2)c2ccccc2)O1 (stereo not given),0.268,–
Cc1ccc(Nc2cc(C)nc(NCc3ccccc3)n2)cc1,-2.96,–
CCCCCCCCCCCCCCCC[N+](C)(C)CCN(Cc1ccc(OC)cc1)c1ncccn1,–,10 µM (active)
CCOC(=O)C1CCCN(CC(=O)Nc2c(C(=O)OC)[nH]c3ccc(C)cc23)C1 (stereo not given),-2.91,–
CCC1SC2=NC(C)=C(C(=O)OCCOC)C(c3ccc(C(=O)OC)cc3)N2C1=O (stereo not given),0.0445,–
COc1ccccc1N1CCN(c2cc(C)nc3nc(C)nn23)CC1,2.05,–
COc1ccc(NC(=O)CSc2nc3sc(C)cc3c(=O)n2C)c(OC)c1,-4.63,–
Nc1c(C(=O)NCC2CCCO2)sc2nc3c(c(-c4ccco4)c12)CC/C3=C\c1ccco1 (stereo not given),–,3.16 µM (active)
O=C(CSc1nc2ccccc2[nH]1)Nc1ccc2c(c1)OCCO2,-0.689,–
O=C(CSc1nnc(SCc2ccccc2)s1)N/N=C/C=C/c1ccco1,–,2.51 µM (active)
COc1ccc(OC)c(NC(=O)CSc2nc(O)cc(=O)n2CC(C)C)c1,0.692,–
CC(C)c1ccc(NC(=O)C(c2ccc3c(c2)OCO3)N2CCCCC2)cc1 (stereo not given),0.102,–
Cc1c(N=C/C=C2\N(C)c3ccccc3C2(C)C)c(=O)n(-c2ccccc2)n1C,0.17,–
COc1ccc(CN(Cc2cc3cc(C)ccc3[nH]c2=O)C(=O)N(C)C)cc1,-2.81,–
Nc1c(C(=O)Nc2ccc3c(c2)OCCO3)nnn1CCc1ccccc1,-1.84,–

Compound,"activity change, negative = inhibition [%]",Potency
COc1cc(NC(=O)COC(=O)CSc2ccccc2F)c(C)cc1[N+](=O)[O-],-22.9,–
O=C(N/C(=C/c1cccnc1)C(=O)N1CCOCC1)c1ccco1,0.49,–
Cc1ccc(N2CN=c3s/c(=C\c4cccnc4)c(=O)n3C2)cc1,3.22,–
CCOc1cc(N2CCOCC2)c(OCC)cc1NC(=O)Cc1cn2ccsc2n1,5.43,–
O=C(CC(C(=O)O)C1CCCO1)NCCc1ccc2c(c1)OCO2 (stereo not given),-1.81,–
O=C1Nc2ccccc2SC(c2ccccc2)C1O (stereo not given),–,7.94 µM (active)
CN(C)CCCN1C(=O)C(=O)/C(=C(/O)c2ccncc2)C1c1cccnc1 (stereo not given),0.275,–
COc1ccc(C(=O)Nc2ccc(N3CCCC3)cc2)cc1OC,0.701,–
O=C(/C=N/O)NCc1cccnc1,0.652,–
CCC(C(=O)Nc1nnc(-c2ccco2)s1)c1ccccc1 (stereo not given),4.66,–
Cc1ccc(OCC(=O)Nc2ccc(N3CCCC3)cc2)cc1C,–,10 µM (active)
C/C(=N/NC(=O)c1cc2ccccc2cc1O)C1C(=O)c2ccccc2C1=O,-9.31,–
N=c1sccn1CC(=O)Nc1ccc(S(=O)(=O)N2CCOCC2)cc1,10.2,–
COc1ccc(Cc2nnc(NC(=O)Cc3cccs3)s2)cc1,–,1.78 µM (active)
CCCCCCCCCCOC(=O)Cn1c(COc2cccc(C)c2)[n+](C)c2ccccc21,–,10 µM (active)
COCc1cc(C)nc(OCC(=O)N/N=C\c2cc(C)n(-c3cccc(C(F)(F)F)c3)c2C)c1C#N,-0.186,–
O=C(NCCC1=CCCCC1)C1CCCN(S(=O)(=O)c2cnc[nH]2)C1 (stereo not given),-0.374,–
Cn1c(C(=O)NCCN2CCOCC2)cc2c(=O)n(C)c3ccccc3c21,-0.0744,–
COc1ccc(NC(=S)NC(=O)/C=C/c2ccco2)cc1,-2.95,–
Cn1c(SCc2nc3ccccc3s2)nnc1-c1cccs1,1.81,–
